Several values for one entry are separate records, joined by “and”; a condition that tells them apart may be missing. Identical values can stand only once. Compounds without any hit were thinned out: in the full panel of roughly 83,000, 20% have a hit.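 48-hour exposure, single concentration, 96-well plates; percent growth endpoint where 0 means no net growth. Active: below 10.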 Activity calls are given as the source filed them.

The subject of the experiment is MDA-MB-468 breast. The experiment is described as follows: NCI-60 one-dose screen, 48 h (100 = growth as untreated, 0 = no growth, -100 = all killed). The conditions noted are these: 10 µM unless noted.
For `CC[N+](CC)(CCCC(C)[N+]1(Cc2ccccc2)C(C)=CC=C1C)Cc1ccccc1` (stereo unspecified), the growth was -12.8% (active).
On to `COc1cc(C=C2C(=O)N(C)C(=O)N(C)C2=O)cc(CN2CCCCC2)c1O`, for which the growth was 104% (inactive).
For `COC(=O)[C@]12CC[C@@H](C)[C@H](C)[C@@H]1C1=CC[C@@H]3[C@@]4(C)C=C(O)C(=O)C(C)=C4CC[C@@]3(C)[C@]1(C)CC2` the value was 10.6% (inactive); for `COc1ccccc1-n1c(-c2cc(O)ccc2C)cn2c3c(=O)[nH]c(=O)n(C)c3nc12`, 92.3% (inactive); for `CCN1CCN(Cc2ccc(NC(=O)Nc3ccc(-n4ccc5c(NC(=O)c6ccccc6)nccc54)cc3)cc2C(F)(F)F)CC1`, 60.1% (inactive).
Regarding `COc1ccc(-c2nnc(COc3ccc(C(=O)/C=C/c4ccco4)cc3)o2)cc1`, the growth was 20.4% (inactive).
As for `CCCc1cccc(CCC)c1O`, the growth is 118% (inactive).
In the case of `O=C(Nc1ccc(F)cc1)c1c(NC(=O)C(F)(F)F)sc2c1CCCCC2`, the growth is -17% (active).
Consider `C#CCNC(=O)CC[C@]1(C)[C@H]2CC[C@@H]3[C@@H]([C@@](C)(O)CCC=C(C)C)CC[C@@]3(C)[C@]2(C)CC[C@H]1C(=C)C`, for which the growth is 48.5% [100 µM] (inactive).
In the case of `O=C(NCCCO)c1cc(Cl)ccc1O`, the growth is -12.2% (active).
In the case of `CCCCCCCCCCCCCCCCC1CC(=O)OC1=O` (stereo unspecified) it was 119% (inactive); in that of `COc1ccc(/C=C2\COc3ccc(O)c(O)c3C2=O)c(OC)c1OC`, 7.7% (active); in that of `COc1cc(C2CC(=O)Nc3c2c(C)nn3-c2nc3ccccc3[nH]2)c(OC)c(OC)c1OC` (stereo unspecified), 31.1% (inactive).
Consider `Cc1ccc(Nc2ccc(O)c3c2C(=O)c2c(O)ccc(Nc4ccc(C)cc4)c2C3=O)cc1`, for which the growth was 95.8% (inactive).
For the compound `COc1ccccc1Nc1nc2c(s1)C1=CC[C@H]3[C@@H]4CC[C@H]([C@H](C)CCCC(C)C)[C@@]4(C)CC[C@@H]3[C@@]1(C)CC2`, the growth was 113% (inactive).
`COc1cc(-c2nc(-c3nnc(-c4ccccc4Cl)o3)c3ccccn23)cc(OC)c1OC`: the growth is 88.5% (inactive).
With `C=CCNC(=O)c1ccc(OC)cc1`, the growth was 124% (inactive).
With `CCC(=C(c1ccc(OCCN2CCCC2)cc1)c1ccc(OCCN2CCCC2)cc1)c1ccc(Cl)cc1`, the growth is -53.5% (active).
For the compound `COc1cc(-c2nc(-c3ccccc3)c(-c3ccccc3)[nH]2)cc(OC)c1O`, the growth is -49.2% (active).
On to `O=C(NC(=O)c1ccc(F)c(Cl)c1)NC1CC1`, for which the growth was 103% (inactive) and 87.4% (inactive).
With `COc1cc2c(Nc3ccc(Cl)c(Cl)c3F)ncnc2cc1OCC1C[C@@H]2CN(C)C[C@@H]2C1` (stereo partly specified), the growth was -86.1% (active) and -71.9% (active).
With `CCCCCCCCCN1C(=O)/C(=c2\sc3n(c2=O)C2C(NN=3)N(CC)C(=O)N2CC)c2ccccc21` (stereo unspecified), the growth was 37.9% (inactive).
For the compound `Cn1c2c(c3ccccc31)CCN1C[C@@H]3CCCC[C@H]3C[C@@H]21`, the growth was -16.1% (active).
For `CC(=O)Oc1c(Cl)cccc1-c1ccccc1` the value was 100% (inactive).
Take `COc1ccc(-c2nc(N3CCN(C(=O)C4CCCCC4)CC3)c3c4c(sc3n2)CCCC4)cc1`: the growth was -17.4% (active).
For the compound `O=C(Nc1ncc(Cc2cccc(C(F)(F)F)c2)s1)c1ccc2c(c1)OCCO2`, the growth was 15.6% (inactive).
For `C#Cc1cccc(Nc2ncnc3cc4c(cc23)OCCOCCOCCO4)c1` the value was -26.7% (active); for `CC(=O)O[C@@H]1C[C@]2(C(C)C)O[C@@]1(C)[C@@H]1CCC(C)=C1[C@@H]2OC(=O)/C=C/c1ccccc1`, 81.5% (inactive); for `COc1cc(Nc2nc(NCCN)nc3cc[nH]c(=O)c23)cc(OC)c1`, 3.37% (active).
Consider `O=Nc1ccc(O)c(=O)cc1`, for which the growth was -53.1% (active).
Take `Nc1cc2c([nH]c[n+]2CC#CCCl)c(SCC#CCCl)n1`: the growth was -57.1% (active).
In the case of `COc1cc2cc(NCc3ccncc3)nc(C)c2cc1OC`, the growth is 87.7% (inactive).
In the case of `C[C@@H]1O[C@@H](O[C@@H]2C[C@H](c3ccc4c(c3O)C(=O)C3=C(C4=O)[C@@]4(O)C(=O)C[C@](C)(O)C[C@@]4(O)C=C3)O[C@H](C)[C@H]2O)CC[C@@H]1O[C@H]1C[C@@H](O)[C@H](O)[C@@H](C)O1`, the growth is 106% (inactive).
`COCCN(C(=O)c1ccc(F)cc1F)c1c(N)n(Cc2ccccc2)c(=O)[nH]c1=O`: the growth was 87.8% (inactive).
Take `COC(=O)CCC(=O)C(=O)OC`: the growth is 52.9% [10 mM] (inactive).
With `COc1cc(NC(=O)Nc2cccc(-c3cc(=O)c4c(OC)c(OC)c(OC)cc4o3)c2)cc(OC)c1OC`, the growth is 40.4% (inactive).

The values above are taken from PubChem BioAssay (NCI).
